Measurements from PubChem BioAssay (NCI).
This is part of a sample that, as a whole, favours compounds with a hit. Of some 79,000 tested, about 15% had one in any assay. Calls of active or inactive are those of the source. No stated cut-off is given here; in the data, active means growth inhibition above about 70%; inactive means the rest.

Experiments:
[1] = NCI Yeast Anticancer Drug Screen. Data for the rad50 strain (AID 155);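 further: 0% = growth of vehicle-only cultures of the same strain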; details: S. cerevisiae rad50 strain growth inhibition; at 50.0 µM; hits give high values
Outline: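 Vehicle-treated cultures provide the reference for the growth inhibition reported for compound-exposed, repair-deficient yeast.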

[2] = NCI Yeast Anticancer Drug Screen. Data for the mec2-1 strain (AID 157); details: S. cerevisiae mec2-1 strain, at 50.0 µM, hits give high values
Outline: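 Using mec2-1 yeast: add compound, measure growth, express inhibition versus vehicle-treated cultures.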

[3] = NCI Yeast Anticancer Drug Screen. Data for the sgs1 mgt1 strain (AID 161);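 further: 0% = growth of cultures given vehicle only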; details: S. cerevisiae sgs1 mgt1 strain, at 50.0 µM, hits give high values
Outline: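 Yeast cells carrying a defined DNA-repair defect were exposed to test compounds. Growth inhibition was measured relative to vehicle-treated controls.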

[4] = NCI Yeast Anticancer Drug Screen. Data for the cln2 rad14 strain (AID 165);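 further: 0% = growth equal to vehicle treated cultures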; details: S. cerevisiae cln2 rad14 strain, at 50.0 µM, hits give high values
Outline: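 Yeast strain cln2 rad14, bearing defects in cell cycle control and DNA repair, serves as the test system; values reflect growth inhibition compared with vehicle.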

[5] = NCI Yeast Anticancer Drug Screen. Data for the bub3 strain (AID 167); details: S. cerevisiae bub3 mutant strain, at 50.0 µM, hits give high values
Outline: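 Mutant yeast screening strain plus compound; vehicle-treated cultures serve as the 0% inhibition reference.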

[6] = NCI Yeast Anticancer Drug Screen. Data for the mlh1 rad18 strain (AID 175); details: S. cerevisiae mlh1 rad18 strain growth inhibition; at 50.0 µM; hits give high values
Outline: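 Steps: expose repair-defective yeast to compound; measure growth; express inhibition against vehicle-treated controls.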

Measured: growth inhibition

COc1ccc2[nH]cc(CN3CCC(CO)(c4ccccc4)CC3)c2c1
inactive: [1] 13.4% | [2] 1.2% | [3] -16.4% | [4] 6.9% | [5] 5.95% | [6] 3.55%

O=C(Nc1ccccc1)N1CC2(CN1)CNN(C(=O)Nc1ccccc1)C2
inactive: [1] -3.35% | [2] -3.25% | [3] 15.7% | [4] -8% | [5] -3.35% | [6] -9.75%

CC(=O)NC1CCCCC1C1CCC([N+](=O)[O-])CC1 (stereo unspecified)
inactive: [1] 12.6% | [2] -1.75% | [3] -12.5% | [4] 12.7% | [5] 6.9% | [6] 6.05%

C=CCNC(=O)/C=C/C(=O)O
inactive: [1] -8.15% | [2] 6.85% | [3] 0.35% | [4] 4.45% | [5] 12.5% | [6] 6.15%

C[S+]1CC2C3CC(C#N)C(C3)C2C1 (stereo unspecified)
inactive: [1] 2.4% | [2] 11.2% | [3] 2.95% | [4] -28.1% | [5] -1.85% | [6] 16.9%

COc1cccc(/C=N\c2nc(-c3ccccc3Cl)cs2)c1O
inactive: [1] 44% | [2] 5.15% | [3] 32.4% | [4] 21.9% | [5] 39.6% | [6] 27.4%

CS(=O)(=O)Oc1ccc2cc(Br)ccc2c1
inactive: [1] 13.6% | [2] -5.35% | [3] -0.3% | [4] 4.25% | [5] 31.4% | [6] 9.75%

C[N+]([O-])(C/C=C/c1ccccc1)c1ccccc1 (stereo unspecified)
inactive: [1] -3.25% | [2] -2.3% | [3] -2.65% | [4] 5.45% | [5] -29.1% | [6] -2.7%

Cc1ccc2nc(C)cc(N=[N+]=[N-])c2c1
inactive: [1] -35.6% | [2] -21.8% | [3] -17.1% | [4] -58.9% | [5] -2.2% | [6] -11.5%

C/C(CC(=O)Nc1ccc(NC(=O)C/C(C)=N\NC(N)=O)cc1)=N/NC(N)=O
inactive: [1] 3.5% | [2] -23.9% | [3] -4.65% | [4] 11.1% | [5] -14.1% | [6] 6.75%

CCN(CC)CCCNc1ccnc2ccc(Cl)cc12
inactive: [1] -9.9% | [2] -15.6% | [3] 5.45% | [4] -17.9% | [5] 13.9% | [6] 2.55%

CCOc1ccc(N2C(C#N)c3ccccc3OC2c2ccccc2O)cc1 (stereo unspecified)
inactive: [1] 3.65% | [2] 46.1% | [3] 18.6% | [4] -5.2% | [5] 32.5% | [6] 11.6%

COC(=O)c1nc(NN)[nH]c(=O)c1CCCCCc1c(C(=O)OC)[nH]c(NN)cc1=O
inactive: [1] -35.4% | [2] -6.65% | [3] -14.1% | [4] 14.9% | [5] -18.1% | [6] -8.85%

CC(C)c1ccc(/C=C/C(=O)c2ccc(F)cc2)cc1
inactive: [1] 14.6% | [2] 13.5% | [3] 16.5% | [4] 10.1% | [5] 5.05% | [6] 17.6%

O=Cc1ccc2c(c1)CC1(Cc3ccccc3C1)C2
inactive: [1] -3.35% | [2] -47.8% | [3] -10.8% | [4] -7.2% | [5] 9.9% | [6] -30.3%

COC(=O)c1ccc(/C2=c3\cc/c([n-]3)=C(\c3ccc(C(=O)OC)cc3)c3ccc([n-]3)/C(c3ccc(C(=O)OC)cc3)=c3/cc/c([n-]3)=C(\c3ccc(C(=O)OC)cc3)c3ccc2[n-]3)cc1.[Mn]
inactive: [1] 14.8% | [2] 23.1% | [3] 12.5% | [4] -3.65% | [5] -4.55% | [6] 53.7%

CCC(CC)(C(=O)O)C(=O)O
inactive: [1] 34.1% | [2] 9.3% | [3] -3.35% | [4] -33.2% | [5] 12.7% | [6] 5.8%

O=C(O)Cn1ccc(=O)c2ccc([N+](=O)[O-])cc21
inactive: [1] 35.7% | [2] 15.2% | [3] 13.7% | [4] 26.9% | [5] 23.8% | [6] -47.5%

Cc1ncc([N+](=O)[O-])n1CCNC(=O)CCCCCn1ccnc1[N+](=O)[O-]
inactive: [1] 3.1% | [2] -4.05% | [3] -9.45% | [4] 19.7% | [5] -6.15% | [6] -35.2%

CN(C)C(=O)C1CCC(CC2CCCCC2)CC1 (stereo unspecified)
active: [1] 99.1% | [2] 99.2% | [3] 99% | [4] 96.3% | [5] 98.3% | [6] 80.9%

NC1=NC(c2ccccc2)N=C(Nc2ccccc2)N1 (stereo unspecified)
inactive: [1] 37.2% | [2] 1.4% | [3] 16.4% | [4] -15% | [5] 15.2% | [6] 41.6%

CCN(CC)CC(O)c1cccc2cccnc12 (stereo unspecified)
inactive: [1] 67.7% | [2] -11.4% | [3] 17.4% | [4] 8.8% | [5] 5.2% | [6] 30.2%

C=C(CC)C(=O)c1ccc(OCC(=O)O)c(Cl)c1Cl
inactive: [1] 14.7% | [2] -15.9% | [3] 16.6% | [4] 16.1% | [5] 19.8% | [6] -8.35%

CCCCCCC(C)CC1=C(O)c2ccccc2C(=O)C1=O (stereo unspecified)
inactive: [1] -18.5% | [2] 7.55% | [3] -1.9% | [4] -38.4% | [5] 13.6% | [6] 5.25%

O=c1cc(-c2ccccc2)nc(/C=C(\O)c2ccncc2)n1-c1ccccc1
inactive: [1] -4.25% | [2] -18.9% | [3] 0.4% | [4] 10.1% | [5] 15.5% | [6] -8.15%

CCN(CC)C(=O)c1cc2c(cc1[N+](=O)[O-])OCO2
inactive: [1] -0.6% | [2] -15.4% | [3] 3.65% | [4] -45.8% | [5] 1.25% | [6] -18.4%

C[N+]1(C)CCC(C(=O)c2ccccc2)CC1
inactive: [1] 1.15% | [2] 4.95% | [3] 5.6% | [4] -17.9% | [5] 17% | [6] 16.4%

Cc1[nH]n(C(N)=S)c(=O)c1N=Nc1c(Cl)cccc1Cl
inactive: [1] 55.4% | [2] 14.9% | [3] 63.2% | [4] -37.4% | [5] 11.9% | [6] 51%

CN(C)c1ccc(/C=C(\C#N)c2cccc(Br)c2)cc1
inactive: [1] -2.45% | [2] -7.3% | [3] 3.1% | [4] -11.3% | [5] 12.1% | [6] -0.05%

FC(F)(F)c1ccccc1N=Cc1cccs1
inactive: [1] -12.1% | [2] -9.55% | [3] 23.1% | [4] 3.05% | [5] 13.4% | [6] 20.3%

CC(C)(C)CC(C)(C)N1CNC(=S)NC1
inactive: [1] 19% | [2] -1.95% | [3] 18.3% | [4] 10.8% | [5] 21.8% | [6] 16.8%

Cc1nn(C)c(C#N)c1[N+](=O)[O-]
inactive: [1] -7.05% | [2] -30.3% | [3] -36.3% | [4] 4.4% | [5] -16.2% | [6] 0.8%

O=C(c1ccccc1)C1(Cl)CCCCC1
inactive: [1] -9.95% | [2] -12.6% | [3] -10.8% | [4] -8.45% | [5] -5.15% | [6] 15.6%

CCOc1nc(OCC)c2cnn(C)c2n1
inactive: [1] 6.3% | [2] 1.75% | [3] -3.55% | [4] -28.8% | [5] 7.55% | [6] -3.55%

O=[N+]([O-])c1ccc(-c2nc3ncncc3[nH]2)cc1
inactive: [1] 13.2% | [2] -3.25% | [3] -0.75% | [4] 13.1% | [5] 5.05% | [6] 7.25%

CCOC(=O)C(N)Cc1cc(I)c(O)c(I)c1 (stereo unspecified)
inactive: [1] -20.1% | [2] -31.1% | [3] -14.4% | [4] 7.8% | [5] -23.2% | [6] -25.1%

CCC(C(=O)NC1c2ccccc2Oc2ccccc21)c1ccccc1 (stereo unspecified)
inactive: [1] -0.85% | [2] -9.85% | [3] 0.55% | [4] -12.4% | [5] 4.5% | [6] -2.5%

O=C(/C=C/c1cccs1)c1ccc(C(=O)/C=C/c2cccs2)cc1
inactive: [1] -32.6% | [2] -46.4% | [3] -18% | [4] 11.2% | [5] -3.5% | [6] -31.9%

O=C(O)C(Cc1ccc(OS(=O)(=O)Cc2ccccc2)cc1)NS(=O)(=O)Cc1ccccc1 (stereo unspecified)
inactive: [1] 29.9% | [2] 5.2% | [3] 8.1% | [4] 5.1% | [5] 12.4% | [6] 24.1%

COc1ccc(OC)c2cc(C3(C)SCCCS3)ccc12
inactive: [1] -9% | [2] 9.35% | [3] 19.2% | [4] 15.3% | [5] 13.2% | [6] -12.2%

COCCCC12C=C(OC)C(=O)C=C1OC(c1cc(OC)c(OC)c(OC)c1)C2C (stereo unspecified)
inactive: [1] 0% | [2] -13.1% | [3] -36% | [4] -18% | [5] -32.5% | [6] -14.5%
